# Results: ChEMBL document CHEMBL4513216, “Probing the Open Global Health Chemical Diversity Library for Multistage-Active Starting Points for Next-Generation Antimalarials” (ACS Infect Dis, 2020)
# The whole screen tested about 69,000 compounds, of which about 8,600 (12%) showed an effect of 50% or more. What follows is part of a selection rich in strong results, with near analogues and random picks from the rest.
# System: Plasmodium berghei
# Experiment: Screen against P. berghei liver stage (PbLuc), transformed with Luciferase, at 10uM
# Format: functional, HepG2
# Conditions: tested at 10 uM
row,SMILES,INHIBITION [%]
1,CC(=O)N1CC2(CCN(C(=O)c3ccc4c(c3)OCCO4)CC2)C1,-38.1
2,CCCc1noc(CCC(=O)N2CCCC2c2ccc(OC)cc2)n1 (configuration not stated),0.914
3,CCC[C@H]1CN(Cc2nccn2C)C[C@@H]1NC(=O)C1(COC)CCC1,31.2
4,Nc1nc2nc(C3CCCN(C(=O)c4cnccn4)C3)ccc2s1 (configuration not stated),26.8
5,CCc1cc(N2CCC(NCc3ccc(C)o3)CC2)ncn1,-24.9
6,CCn1ncc2c1CCCC2NCc1ccc2c(c1)CCO2 (configuration not stated),5.03
7,Cc1c(CN2Cc3nccn3CC2c2ccccc2)cnn1C (configuration not stated),14.435
8,CCCC(=O)NC(C(=O)OC)c1cc(F)ccc1F (configuration not stated),-14
9,c1cnn(CC2CCCN2Cc2ccc(-n3cccn3)cc2)c1 (configuration not stated),41.2
10,Cc1ccccc1C1(CNC(=O)c2cccc(S(C)(=O)=O)c2)CC1,-8.22
11,Cc1cc(CNC(=O)C(c2ccc(F)cc2)N(C)C)n[nH]1 (configuration not stated),37.3
12,Cc1cc(Br)ccc1C(=O)N(C)CCNS(C)(=O)=O,35.9
13,CCn1ccnc1CN1CCN(Cc2cccc(C#N)c2)CC1,68.8
14,CN1C[C@@H]2COC[C@]2(C(=O)NCc2cccs2)C1,4.02
15,COc1ccc(CCC(=O)N2CCCC(n3cncn3)C2)cc1 (configuration not stated),-7.35
16,Cc1nc(C(C)n2cc3[nH]cccc-3c2=O)cs1 (configuration not stated),33.7
17,Cc1cc(C)n(CC2CN(CCOc3ccccc3F)CCO2)n1 (configuration not stated),9.14
18,Cc1c(C)n(Cc2ccccn2)c2nc3c(c(N)c12)CCCCCC3,49.7
19,CC(=O)N1[C@H](Cn2cncn2)C[C@@H]2CN(Cc3ccccn3)CC[C@@H]21,34.1
20,CCOc1ccc2[nH]c(=O)c(CN3CCC(N4CCCC4)CC3)cc2c1,-1.54
21,CCc1c(C(=O)N2CCN(c3cnccn3)CC2)cnn1C(C)(C)C,-0.219
22,CC(C)C(=O)N1CCN(Cc2ccccn2)CC2(CC(=O)N(C)C2)C1 (configuration not stated),5.04
23,CCC[C@@H]1CN(Cc2c[nH]nc2-c2ccc(F)cc2)C[C@H]1NS(C)(=O)=O,27.4
24,Cc1ncccc1O[C@H]1CCN(C(=O)Cc2cccs2)CC[C@@H]1O,42.9

row,SMILES,INHIBITION [%]
1,Cc1nn(C)c2cn(C(C)C(=O)NCc3cccc(F)c3)nc12 (configuration not stated),58.2
2,c1ccc(OCCNc2ncnc3sc4c(c23)CCNC4)cc1,92.1
3,N[C@H]1CN(CCCOc2ccccc2)C[C@@H]1C1CC1,53.8
4,Cc1nc(-c2cn(CCN)nn2)n(-c2ccc(C(F)(F)F)cc2)n1,76.8
5,CCc1cc2cc(OC)c(OC)cc2nc1SCCN1CCCCC1,43.4
6,COc1cc(C(C)=O)ccc1OCC(=O)N(C)Cc1cnn(C)c1,40.9
7,CC(C)[C@H](N)c1nnc(SCC(=O)Nc2ccc(Br)cc2)o1,25.3
8,CCN(Cc1ccc2c(c1)OCO2)Cc1nc2c(cnn2C)c(=O)[nH]1,-6.14
9,COc1ccc(N2CCN(C(=O)COc3c(C)occc3=O)CC2)cc1,-1.99
10,O=C(NCc1ccco1)[C@H]1CC[C@@H]2[C@@H](CCN2C2CCC2)O1,27.6
11,CC(=O)NCC1CCN(C(=O)c2ccc(Sc3ccccn3)cc2)CC1,14.4
12,O=C(c1cnccn1)N1CCC2(CC1)C(=O)NCC2c1ccccc1 (configuration not stated),49.7
13,CS(=O)(=O)c1ccc(CN2C[C@@H]3CC[C@H]2CN(c2ncccn2)C3)cc1,74.1
14,O=C(NCC1CCCO1)c1cc(Sc2ncccn2)ccn1 (configuration not stated),32.8
15,COc1cccc(CN(C)S(=O)(=O)N2CCOCC2)c1,34.7
16,CN(C)Cc1cncc2c1CCN(CC(=O)N(C)C)C2,72
17,Cc1cccc(N2CCOCC3(C2)CN(c2ccccc2)C(=O)CO3)n1 (configuration not stated),59.3
18,CNC(=O)NCC1CCC2(CCN(C(=O)c3ccccn3)CC2)CO1 (configuration not stated),35.8
19,COc1ccc2cc(C(=O)N3CC[C@H](CO)[C@H](O)C3)n(C)c2c1,27.6
20,CS(=O)(=O)NCc1cncc2c1CCN(C(=O)c1ccccn1)C2,16.4
21,Cc1cn(CC(=O)NC2CCC(C(=O)O)CC2)c2ccccc12 (configuration not stated),26.4
22,CCc1noc(CN2CCCN(Cc3cccs3)CC2)n1,-47.6
23,COc1ccsc1C(=O)Nc1cc(CN2CCOCC2)ccc1C,-29.4
24,O=C(c1ccc(F)c(Cl)c1)N1C[C@H]2CC[C@@H](C1)N(Cc1ccccc1)C2,68.5

row,SMILES,INHIBITION [%]
1,COc1cc(CNCc2c(C)nn(C)c2N(C)C)ccc1OCCO,21.6
2,CC(=O)NCc1noc2c1CN(Cc1ccsc1)CC2,64.5
3,CCCn1cc(CN2CCC(c3[nH]ncc3S(C)(=O)=O)C2)cn1 (configuration not stated),45.6
4,CC1CCN(C(=O)NCCc2cc(F)ccc2F)C1 (configuration not stated),-21.2
5,Cn1cc2ncn(C3CCN(c4ccccc4F)CC3)c(=O)c2n1,-6.03
6,Cn1cc(S(=O)(=O)NC(=O)C2(c3cccc(Cl)c3)CC2)cn1,-6.94
7,CNC(=O)c1cc(C2CCCNC2)n[nH]1 (configuration not stated),5.34
8,Cc1nnc(C(NS(=O)(=O)c2cc(C#N)ccc2C)C(C)C)[nH]1 (configuration not stated),49.1
9,Cc1nc(CN(C)CC(c2cccs2)N2CCOCC2)no1 (configuration not stated),15.3
10,O=C(NC[C@H]1OC[C@@H](NC2CCC2)[C@@H]1O)Nc1ccccc1,41.9
11,Cc1ccc(C(=O)NC(C)Cn2cccn2)c(=O)[nH]1 (configuration not stated),42.6
12,COc1cccc(C(=O)N2CCN(C(=O)CCCc3cn[nH]c3)CC2)c1,65.6
13,c1nc(N2CCCC2)ncc1CN1CCCC(CN2CCCCC2)C1 (configuration not stated),21.1
14,CCN1CCc2c(sc3c2C(=O)NC(C=Cc2ccccc2)N3)C1 (configuration not stated),15.1
15,Cc1cccc(N2CCN(C(=O)CNCCn3cccn3)CC2)c1,-76.5
16,CC(NCCCc1cnn(C)c1)c1ccc(Cl)s1 (configuration not stated),51.7
17,Cc1cc(-n2c(C)cn(CN(C)C3CCS(=O)(=O)C3)c2=O)no1 (configuration not stated),38.8
18,COCC1CN(C(=O)Cc2cccs2)Cc2c1cnn2C (configuration not stated),66
19,COCC1CN(Cc2cc(C)on2)Cc2cnn(C)c21 (configuration not stated),-13.7
20,CCc1cc(-c2ccnc3c2ccn3C)nc(N2CCOCC2)n1,51.5
21,Cc1nc(CN(C)Cc2csc(-c3cccs3)n2)co1,15.7
22,Cc1cc(CN2CCN(c3ccc4nncn4n3)C(C)C2)on1 (configuration not stated),26.5
23,CNc1ccnc(N2C[C@H]3CC[C@@H](C2)N(CCOC)C3=O)n1,-144
24,O=C(NC1CCCC1)N1CC[C@H]2[C@H]1CCN2c1nncs1,26
